Hit rate of the full screen: of about 39,000 compounds, about 3,300 (8.5%) were called active. This excerpt belongs to a sample that is enriched for actives.

The test system of the assay is HepG2. In words: cytotoxicity call (relative viability < 0.9). The conditions noted are these: 10 µM.
In the case of `C[C@@H]1CCCCO[C@@H](CN(C)C(=O)c2ccncc2)[C@@H](C)CN([C@H](C)CO)C(=O)c2cc(NC(=O)C3CCCCC3)ccc2O1`, the cytotoxicity call is “inactive”.
As to `COc1ccc(CN(C)C[C@@H]2OCCCC[C@@H](C)Oc3ccc(NC(=O)Cc4ccccc4)cc3C(=O)N([C@H](C)CO)C[C@H]2C)cc1`, the cytotoxicity call is “inactive”.
Regarding `Nc1nc(F)nc2c1ncn2[C@@H]1O[C@H](CO)[C@@H](O)[C@H]1O`, the cytotoxicity call is “active”.
The entry for `Cc1ccc(Nc2ncc3c(n2)N(C)C(=O)N(c2cc(NC(=O)c4cccc(C(F)(F)F)c4)ccc2C)C3)cn1` is “active”.
Regarding `COc1ccc(S(=O)(=O)N(C)C[C@H]2OCCCC[C@@H](C)Oc3ccc(NC(=O)Nc4ccc(F)cc4)cc3C(=O)N([C@H](C)CO)C[C@@H]2C)cc1`, the cytotoxicity call was “active”.
The entry for `C=CCN1C(=O)[C@@]2(O[C@H](CCOC(=O)NCCCCCC(=O)NO)[C@@H]([Si](C)(C)c3ccc(OC)cc3)[C@@H]2C)c2cc(I)ccc21` is “inactive”; for `COC(=O)C[C@@H]1C[C@@H](C)[C@@H]2C(=O)c3c(O)c4c(c(O)c3C(=O)[C@@H]2[C@@H]1O)[C@H]1C[C@@H](O)[C@@]4(O)[C@@H](C)O1` it is “active”.
The entry for `COc1ccc(NC(=O)Nc2ccc3c(c2)CC(=O)N([C@H](C)CO)C[C@@H](C)[C@@H](CN(C)Cc2ccc(C(F)(F)F)cc2)O3)cc1` is “active”; for `O=S(=O)(O)c1cc(O)ccc1O` it is “active”; for `CN1CCN(C(=O)C[C@H]2CC[C@H]3[C@H](COc4ccc(NC(=O)C5CCOCC5)cc4C(=O)N3C)O2)CC1` it is “inactive”.
The entry for `Cc1ccc(S(=O)(=O)Nc2ccc3c(c2)CC(=O)N([C@H](C)CO)C[C@H](C)[C@@H](CN(C)C(=O)NC(C)C)O3)cc1` is “inactive”; for `C[C@H]1CN([C@@H](C)CO)C(=O)c2cccc(NC(=O)c3ccc(-c4nccs4)cc3)c2O[C@H]1CN(C)C(=O)NC1CCCCC1` it is “inactive”; for `C[C@H](CO)N1C[C@H](C)[C@H](CN(C)Cc2ccc3c(c2)OCO3)Oc2ccc(NC(=O)Nc3cccc4ccccc34)cc2CC1=O` it is “inactive”.
In the case of `COc1cccc(S(=O)(=O)N(C)C[C@@H]2OCc3cnnn3CCCC(=O)N([C@@H](C)CO)C[C@@H]2C)c1`, the cytotoxicity call was “inactive”.
Take `Cc1noc(C)c1S(=O)(=O)N(C)C[C@H]1Oc2ccc(NS(=O)(=O)c3ccccc3)cc2CC(=O)N([C@H](C)CO)C[C@H]1C`: the cytotoxicity call was “inactive”.
As for `C[C@@H]1CCCCO[C@@H](CN(C)C(=O)Nc2ccc3c(c2)OCO3)[C@H](C)CN([C@@H](C)CO)C(=O)c2cc(NC(=O)CCC(F)(F)F)ccc2O1`, the cytotoxicity call was “inactive”.
As for `C[C@H](CO)N1C[C@H](C)[C@H](CN(C)Cc2ccncc2)Oc2ccc(NS(=O)(=O)c3cn(C)cn3)cc2CC1=O`, the cytotoxicity call was “inactive”.
On to `C[C@H]1CCCCO[C@@H](CN(C)C(=O)c2ccccc2)[C@@H](C)CN([C@@H](C)CO)C(=O)c2cc(NC(=O)C3CCCCC3)ccc2O1`, for which the cytotoxicity call was “inactive”.
For `C[C@@H]1CCCCO[C@H](CN(C)S(=O)(=O)c2cccs2)[C@H](C)CN([C@H](C)CO)C(=O)c2cc(NC(=O)Nc3ccc(F)cc3)ccc2O1` the value was “active”.
For `C[C@@H]1CN([C@H](C)CO)C(=O)c2cc(NC(=O)c3ccncc3)ccc2O[C@@H]1CN(C)Cc1ccc2c(c1)OCO2` the value was “inactive”.
The entry for `COC(=O)CCCCCCC(=O)Nc1ccc(NC(=O)CCCC[P+](c2ccccc2)(c2ccccc2)c2ccccc2)cc1` is “inactive”.
`COCC(=O)N1CC[C@]2(CC1)CN([C@H](CO)c1[nH]c3cc(ccc3c12)OC)C(=O)Nc1ccccc1F`: the cytotoxicity call was “inactive”.
With `C[C@@H]1CCCCO[C@H](CN(C)CC2CCCCC2)[C@H](C)CN([C@@H](C)CO)C(=O)c2cc(NC(=O)NC3CCCCC3)ccc2O1`, the cytotoxicity call was “inactive”.
The entry for `C[C@H](CO)N1C[C@H](C)[C@@H](CN(C)C(=O)Nc2ccc(C(F)(F)F)cc2)Oc2c(NC(=O)Nc3cccc4ccccc34)cccc2C1=O` is “active”.
The entry for `COC(=O)c1ccc(O)c(O)c1` is “inactive”; for `C[C@H](CO)N1C[C@H](C)[C@@H](CN(C)C(=O)c2cccnc2)Oc2cc(-c3cccc(C#N)c3)ccc2S1(=O)=O` it is “inactive”; for `COCC#Cc1ccc([C@@H]2[C@@H](CO)N3C(=O)CN(C(=O)CN4CCOCC4)C[C@H]23)cc1` it is “inactive”.
For `C[C@@H]1CCCCO[C@H](CN(C)Cc2ccccc2)[C@H](C)CN([C@H](C)CO)C(=O)c2cc(NC(=O)Nc3ccc(C(F)(F)F)cc3)ccc2O1` the value was “active”; for `O=C(O)c1ccc(O)cc1O`, “inactive”.
Consider `C[C@@H]1CN([C@H](C)CO)C(=O)c2cccc(NC(=O)Nc3ccc(C(F)(F)F)cc3)c2O[C@@H]1CN(C)C(=O)NC1CCCCC1`, for which the cytotoxicity call is “active”.
For `COc1ccc(S(=O)(=O)N(C)C[C@@H]2OCCCC[C@@H](C)Oc3ccc(NC(=O)Nc4c(C)noc4C)cc3C(=O)N([C@@H](C)CO)C[C@H]2C)cc1` the value was “inactive”; for `C[C@H]1CN([C@@H](C)CO)C(=O)c2cccc(NC(=O)C3CCOCC3)c2O[C@H]1CN(C)Cc1ccc(-c2ccccc2)cc1`, “inactive”; for `Cc1noc(C)c1S(=O)(=O)Nc1ccc2c(c1)C(=O)N([C@H](C)CO)C[C@H](C)[C@@H](CN(C)Cc1ccccc1)O2`, “inactive”.
Regarding `C[C@@H]1CN([C@H](C)CO)C(=O)c2cc(NC(=O)C3CCCCC3)ccc2O[C@H]1CN(C)Cc1ccc(C(F)(F)F)cc1`, the cytotoxicity call was “inactive”.
For `O=C(C[C@@H]1CC[C@H]2[C@@H](COC[C@@H](O)CN2C(=O)Nc2ccc(Cl)cc2)O1)NC1Cc2ccccc2C1` the value was “inactive”; for `O=C(Nc1nn[nH]n1)C1CCCCC1`, “inactive”.
For `C[C@@H]1CCCCO[C@H](CN(C)Cc2ccncc2)[C@@H](C)CN([C@H](C)CO)C(=O)c2cc(NC(=O)Nc3ccccc3)ccc2O1` the value was “inactive”; for `C[C@@H]1CN([C@H](C)CO)C(=O)Cc2cc(NC(=O)Cc3ccccc3)ccc2O[C@H]1CN(C)Cc1ccc(Cl)c(Cl)c1`, “inactive”; for `COc1ccc([Si](C)(C)[C@H]2[C@H](CC(=O)N3CCC[C@H]3CO)O[C@@]3(C(=O)N(Cc4ccc(N5C(=O)c6cccc7cccc5c67)cc4)c4ccccc43)[C@@H]2C)cc1`, “inactive”.
Regarding `COc1ccc(S(=O)(=O)N(C)C[C@@H]2OCCCC[C@H](C)Oc3ccc(NC(=O)NC4CCCCC4)cc3C(=O)N([C@H](C)CO)C[C@H]2C)cc1`, the cytotoxicity call was “inactive”.
The entry for `C[C@H]1CN([C@@H](C)CO)C(=O)Cc2cc(NS(=O)(=O)c3cccs3)ccc2O[C@H]1CN(C)Cc1ccc(-c2ccccc2)cc1` is “inactive”.
For `CCCNC(=O)N1C[C@H](O)COC[C@H]2O[C@@H](CC(=O)N3CCN(C)CC3)CC[C@@H]21` the value was “inactive”; for `CO[C@H]1C[C@@H](C[C@@H](C)[C@H]2CC(=O)[C@H](C)/C=C(\C)[C@@H](O)[C@H](OC)C(=O)[C@H](C)C[C@H](C)/C=C/C=C\C=C(C)[C@H](OC)C[C@@H]3CC[C@@H](C)[C@@](O)(O3)C(=O)C(=O)N3CCCC[C@H]3C(=O)O2)CC[C@H]1OC(=O)C(C)(CO)CO`, “active”; for `CC(C)NC(=O)N[C@@H]1CC[C@@H](CCN)O[C@@H]1CO`, “inactive”.
For `CCC(C)C1OC2(CCC1C)CC1CC(CC=C(C)C(OC3CC(OC)C(OC4CC(OC)C(O)C(C)O4)C(C)O3)C(C)C=CC=C3COC4C(O)C(C)=CC(C(=O)O1)C34O)O2` (stereo not drawn) the value was “active”.
In the case of `COc1ccc([Si](C)(C)[C@H]2[C@H](CCO)O[C@@]3(C(=O)N(Cc4ccccc4)c4ccc(N5C(=O)c6ccccc6Oc6ccccc65)cc43)[C@@H]2C)cc1`, the cytotoxicity call is “active”.
For `COc1cc2c(cc1OC)C1Cc3ccc(OC)c(OC)c3CN1CC2` (stereo not drawn) the value was “inactive”; for `COCC(=O)N1C[C@]2(CCN(CC2)C(=O)CN2CCOCC2)c2c([nH]c3cc(ccc23)OC)[C@@H]1CO`, “inactive”.
For `CC(C)NC(=O)Nc1ccc2c(c1)CC(=O)N([C@@H](C)CO)C[C@@H](C)[C@H](CN(C)Cc1ccc(-c3ccccc3)cc1)O2` the value was “inactive”.
The entry for `COc1ccc(CNC(=O)C[C@@H]2CC[C@H]3[C@@H](COC[C@H](O)CN3S(=O)(=O)c3ccc(OC)cc3)O2)cc1` is “inactive”; for `C[C@H]1CN([C@@H](C)CO)C(=O)c2cc(NC(=O)Nc3cccc4ccccc34)ccc2O[C@@H]1CN(C)Cc1ccc(C(=O)Nc2ccccc2N)cc1` it is “inactive”; for `C[C@@H]1CN([C@@H](C)CO)C(=O)c2cc(NC(=O)CCC(F)(F)F)ccc2O[C@H]1CN(C)C(=O)Nc1ccc(C(F)(F)F)cc1` it is “inactive”.
On to `Cc1ccc(S(=O)(=O)N2C[C@@H](O)COC[C@H]3O[C@H](CC(=O)NCCCN(C)C)CC[C@@H]32)cc1`, for which the cytotoxicity call is “inactive”.
The entry for `C[C@@H]1CN([C@@H](C)CO)C(=O)c2cc(NC(=O)Cc3ccccc3)ccc2O[C@@H](C)CCCCO[C@@H]1CN(C)Cc1ccccc1` is “inactive”.
The entry for `Cc1cc(C(=O)Nc2cccc3c2O[C@@H](CN(C)S(=O)(=O)c2ccc(F)cc2)[C@@H](C)CN([C@H](C)CO)C3=O)n(C)n1` is “inactive”.
The entry for `Nc1ccc(CCNc2ncnc3c2ncn3[C@@H]2O[C@H](CO)[C@@H](O)[C@H]2O)cc1` is “inactive”; for `COc1ccc(S(=O)(=O)Nc2ccc3c(c2)C(=O)N([C@H](C)CO)C[C@H](C)[C@H](CN(C)S(=O)(=O)c2cn(C)cn2)O3)cc1` it is “inactive”.
In the case of `C[C@@H]1CCCCO[C@@H](CN(C)C(=O)Nc2ccc(C(F)(F)F)cc2)[C@@H](C)CN([C@H](C)CO)C(=O)c2cc(NS(=O)(=O)c3cccs3)ccc2O1`, the cytotoxicity call was “inactive”.
In the case of `CCCN(C)C[C@H]1OCCCC[C@H](C)Oc2ccc(NC(=O)Nc3cccc4ccccc34)cc2C(=O)N([C@@H](C)CO)C[C@H]1C`, the cytotoxicity call is “inactive”.
For `COc1ccc(S(=O)(=O)Nc2ccc3c(c2)C(=O)N([C@H](C)CO)C[C@@H](C)[C@@H](CN(C)S(=O)(=O)c2ccc(Cl)cc2)OCCCC[C@H](C)O3)cc1` the value was “inactive”; for `COCC(=O)Nc1ccc2c(c1)C(=O)N(C)[C@@H]1CC[C@@H](CC(=O)N3CCc4ccccc4C3)O[C@@H]1CO2`, “inactive”; for `Cc1noc(C)c1S(=O)(=O)Nc1ccc2c(c1)C(=O)N([C@@H](C)CO)C[C@@H](C)[C@@H](CN(C)S(=O)(=O)c1ccc(Cl)cc1)O2`, “inactive”.
For `C[C@H](CO)N1C[C@H](C)[C@H](CN(C)Cc2ccccc2C(F)(F)F)OCc2ccccc2-c2c(n(C)c3ccccc23)C1=O` the value was “inactive”; for `COc1ccc(S(=O)(=O)N(C)C[C@@H]2Oc3cc(C#CC4CCCC4)ccc3S(=O)(=O)N([C@H](C)CO)C[C@H]2C)cc1`, “inactive”; for `C[C@H](O)C#Cc1ccc2c(c1)O[C@H](CN(C)C(=O)c1ccncc1)[C@H](C)CN([C@@H](C)CO)S2(=O)=O`, “inactive”.
The entry for `CN(C)CCCNC(=O)C[C@@H]1C=C[C@H](NS(=O)(=O)c2ccccc2)[C@@H](CO)O1` is “inactive”.
Take `C=C(CO)C(=O)O[C@@H]1[C@H]2C(=C)C(=O)O[C@@H]2[C@H]2O[C@]2(C)CC/C=C(/C(=O)OC)[C@H]1OC(C)=O`: the cytotoxicity call was “active”.
For `N[C@@H](C(=O)O)[C@@H](O)[C@H](O)[C@H](O)CO` the value was “inactive”.

The values are drawn from the antibiotic and cytotoxicity screens of Wong et al. (2023).
